Source: PubChem BioAssay
“And” between values parts separate entries of the source, which are not always exact repeats. Identical values can stand only once. The source made the active and inactive calls. Unless noted, the rule behind the calls is not given here.

Key:
[1] = tested on: Wnt5a (protein binding on small-molecule microarray); experiment: small molecules binding Wnt5a protein – biophysical, small-molecule microarray, 635/667 nm fluorescence, primary screen (AID 1142); conditions: 635 nm fluorescence, higher = more signal;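 note: fluorescence read at 667 nm with signal to noise per printed feature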
[2] = ATP-based viability of Huh7 replicon cells – cell-based, CellTiter-Glo luminescence, basal, 48 h, cytotoxicity control for HCV replication inhibitor project, primary screen (AID 1143); conditions: higher = more signal, called active from +8 up or from −8 down;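 note: Huh7 hepatoma cells carrying a hepatitis C replication reporter with no stimulus; test concentration not given here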
[3] = Pseudomonas biofilm growth suppression – PAO1 strain, BacTiter-Glo luminescence, LB-PBS, primary screen (AID 1144); conditions: P. aeruginosa PAO1 biofilm, 12 h, higher = more signal
[4] = basal CRE-LacZ reporter activity in PC12 – cell-based, unstimulated, primary screen (AID 1145); conditions: no forskolin, luminescence, 4.5 h, higher = more signal, called active from +8 up or from −8 down
[5] = forskolin-driven CRE-LacZ activity in PC12 – cell-based, CRE-LacZ reporter, forskolin-stimulated, primary screen (AID 1146); conditions: luminescence, 4.5 h, higher = more signal, called active from +8 up or from −8 down;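 note: PC12 cells with 6xCRE LacZ reporter stimulated by forskolin 10 µM; beta-galactosidase reporter signal reflecting CREB driven transcription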
[6] = target: Streptavidin (Streptomyces avidinii) (UniProt P22629); experiment: compounds binding control protein streptavidin – biophysical, small-molecule microarray, 635/667 nm fluorescence, artefact control for SMM compound annotation, primary screen (AID 1147); conditions: higher = more signal;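 note: signal reflects streptavidin binding to arrayed compounds as a control protein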
[7] = probe aInhba binding on compound microarray – biochemical, small-molecule microarray, 635/667 nm fluorescence, primary screen (AID 1148); conditions: higher = more signal;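 note: score merges 667nm spot fluorescence with signal-to-noise for antibody binding to printed compounds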
Torsin-1A (Homo sapiens) [8] = target: Torsin-1A (Homo sapiens) (UniProt O14656); experiment: TOR1A wild-type binding on microarray – cell lysate, small-molecule microarray, lysate, 635/667 nm, primary screen (AID 1149); conditions: COS7 hTOR1A-WT lysate, 635 nm fluorescence, higher = more signal
Torsin-1A (Homo sapiens) [9] = target: Torsin-1A (Homo sapiens) (UniProt O14656); experiment: torsin A mutant lysate binding on microarrays – cell lysate, small-molecule microarray, COS7 lysate, 635/667 nm fluorescence, primary screen (AID 1150); conditions: COS7 hTOR1A mutant lysate, 635 nm fluorescence, higher = more signal;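 note: score pools 667 nm emission and signal to noise measuring lysate protein binding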
[10] = tested on: Sonic hedgehog protein (Shh); experiment: Sonic hedgehog microarray binding compounds – biochemical, small-molecule microarray, 635/667 nm fluorescence, primary screen (AID 1151); conditions: 635 nm fluorescence, higher = more signal;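 note: Shh protein binding to compounds spotted on small-molecule microarray slides; score combines spot fluorescence intensity with signal-to-noise across triplicate slides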

Streptavidin (Streptomyces avidinii), sequence (P22629 whole entry, looked up): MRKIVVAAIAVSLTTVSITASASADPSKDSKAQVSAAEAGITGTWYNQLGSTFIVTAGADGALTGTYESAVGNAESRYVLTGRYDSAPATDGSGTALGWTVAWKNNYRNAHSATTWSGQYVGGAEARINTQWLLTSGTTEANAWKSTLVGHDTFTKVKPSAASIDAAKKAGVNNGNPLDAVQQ
Torsin-1A (Homo sapiens), sequence (O14656 whole entry, looked up): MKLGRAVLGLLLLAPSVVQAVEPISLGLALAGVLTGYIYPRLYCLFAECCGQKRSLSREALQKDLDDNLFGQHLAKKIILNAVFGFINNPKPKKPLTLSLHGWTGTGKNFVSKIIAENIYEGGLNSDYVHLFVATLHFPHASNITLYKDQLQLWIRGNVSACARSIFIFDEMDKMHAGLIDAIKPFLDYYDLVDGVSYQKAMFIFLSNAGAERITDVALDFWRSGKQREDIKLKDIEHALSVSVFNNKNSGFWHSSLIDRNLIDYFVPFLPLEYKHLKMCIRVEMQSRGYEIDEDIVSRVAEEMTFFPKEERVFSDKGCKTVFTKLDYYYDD

SMILES | composite z-score [1] | z-score [2] | z-score [3] | z-score [4] | z-score [5] | composite z-score [6] | composite z-score [7] | composite z-score (Torsin-1A (Homo sapiens) [8]) | composite z-score (Torsin-1A (Homo sapiens) [9]) | composite z-score [10]
COC(=O)c1c2oc(c1C(=O)OC)C(=O)N[C@@H](Cc1ccccc1)Cn1cc(nn1)C1(CCCCC1)NC(=O)N[C@H](CO)CC2 | 0.547 and 0.189 | -0.237 (inactive) and -0.109 (inactive) | -1.23 (inactive) and -0.509 (inactive) | 0.484 (inactive) and 3.25 (inactive) | -0.635 (inactive) and -0.0904 (inactive) | 0.216 and 0.517 | 0.271 and -0.103 | 0.212 and 0.403 | -0.0506 and 0.489 | 1.28 and 0.781
C=C[C@@H](C)[C@@H](O)c1ccc(OCCO)cc1 | -1.29 and -1.06 | -0.295 (inactive) and -0.245 (inactive) | -0.828 (inactive) and -0.12 (inactive) | 0.105 (inactive) and 1.46 (inactive) | -0.466 (inactive) and -0.637 (inactive) | -1.1 and -0.908 | -0.312 and -0.213 | -3.3 and -3.39 | -2.66 and -2.95 | -1.39 and 0.319
CC(CO)N1C(=O)[C@@H]2C3C(=O)OCCC=C[C@H]3OC23C=CCN(Cn2nnc4ccccc42)C(=O)[C@@H]13 (stereo not given in full) | -0.757 and 0.0538 | -0.095 (inactive) and -0.464 (inactive) | 0.422 (inactive) and -0.131 (inactive) | -0.208 (inactive) and -1.44 (inactive) | -0.372 (inactive) and 0.774 (inactive) | -0.909 and -0.228 | -0.0675 and -0.0405 | -1.13 and 1.95 | -0.987 and 0.603 | -1.26 and 0.935
CCCCCN1CC=CC23O[C@@H]4C=CCCOC(=O)C4[C@H]2C(=O)N(C(C)CO)[C@@H]3C1=O (stereo not given in full) | -0.226 and -0.744 | -0.153 (inactive) and 0.0164 (inactive) | -1.76 (inactive) and -0.529 (inactive) | -0.48 (inactive) and -0.639 (inactive) | -0.215 (inactive) and -0.498 (inactive) | -0.819 and -0.0005 | -0.837 and -0.0933 | 1.07 and -1.42 | 0.128 and -0.904 | 0.644 and 0.138
CC(CO)N1C(=O)[C@@H]2C3C(=O)OCCC=C[C@H]3OC23C=CCN(c2ccc(Cl)cc2)C(=O)[C@@H]13 (stereo not given in full) | -0.396 and -0.34 | -0.666 (inactive) and -0.787 (inactive) | 1.06 (inactive) and 0.664 (inactive) | 0.187 (inactive) and 0.325 (inactive) | -0.613 (inactive) and 0.478 (inactive) | -0.9 and 0.152 | -0.111 and 0.0541 | -1.09 and -1.53 | -2.42 and -1.49 | -0.359 and 0.829
COc1ccc(-c2ccc3c(n2)CCCN3CC(O)CN2CCCc3nc(-c4ccc(Br)cc4)ccc32)cc1 (stereo not given) | 0.353 and 0.0813 | -1.86 (inactive) and -0.196 (inactive) | 0.766 (inactive) and 0.0378 (inactive) | -0.434 (inactive) and -0.161 (inactive) | -0.152 (inactive) and -0.116 (inactive) | 1.41 and 0.932 | 0.136 and 0.204 | 0.438 and 0.224 | 0.528 and 0.588 | 1.03 and 0.76
CCCCN1CC=CC23O[C@@H]4C=CCCOC(=O)C4[C@H]2C(=O)N(C(C)CO)[C@@H]3C1=O (stereo not given in full) | -0.296 and 0.339 | 0.161 (inactive) and -0.214 (inactive) | 0.781 (inactive) and 1.82 (inactive) | -0.216 (inactive) and -0.204 (inactive) | 0.405 (inactive) and -0.764 (inactive) | -1.23 and -0.178 | -0.143 and 0.201 | 0.234 and -0.131 | 0.234 and 0.148 | 0.173 and 0.798
CO[C@H]1COC(=O)CC=C[C@H](C)[C@H](OC)COC(=O)[C@@H](C)COC(=O)CC=C[C@@H]1C | -0.051 and -0.105 | 1.08 (inactive) and -0.441 (inactive) | -0.186 (inactive) and 0.0947 (inactive) | -0.116 (inactive) and -1.19 (inactive) | -0.689 (inactive) and -0.777 (inactive) | -0.313 and 0.0956 | -0.195 and -0.224 | 0.636 and 0.802 | 0.269 and 1.17 | 1.08 and 1.09
C[C@@]1([C@@H](NC(=O)Cc2ccccc2)c2ccc(-c3ccccc3)cc2)C[C@H]1C1CCCCC1 | 1.42 and 1.03 and 0.799 | -4.75 (inactive) and -1.29 (inactive) and -1.07 (inactive) | -0.411 (inactive) and -0.255 (inactive) and 0.378 (inactive) | -0.957 (inactive) and -0.185 (inactive) and -0.375 (inactive) | -1.27 (inactive) and 0.614 (inactive) and 0.79 (inactive) | 2.11 and 0.863 and -0.261 | 0.846 and 1.64 and -0.328 | 0.0326 and 1.34 and 0.296 | 0.621 and 0.522 and 0.821 | -1.33 and -0.836 and -0.607
C[N+](C)(C)CCCCNC(=O)[C@H]1C[C@H]2C(=O)N[C@@H](CCCC[N+](C)(C)C)C(=O)N2[C@H]1c1ccc(O)cc1 | 0.96 and 0.388 | 0.171 (inactive) and -2.13 (inactive) | -0.597 (inactive) and -1.3 (inactive) | -0.541 (inactive) and 0.679 (inactive) | 0.485 (inactive) and -0.16 (inactive) | 0.16 and -1.27 | -0.154 and -0.251 | 2.32 and 1.51 | 0.287 and 0.683 | 2.27 and 2.33
COC(=O)C1=C(C)N(Cc2ccccc2)C2=C3C(=O)N(c4ccccc4)C(=O)[C@@H]3[C@@](O)(C(=O)OC)C(=O)N2[C@@H]1c1ccccc1 | 0.297 and 0.678 | -0.146 (inactive) and -1.82 (inactive) | 0.9 (inactive) | 2.72 (inactive) and -0.615 (inactive) | -0.718 (inactive) and -0.78 (inactive) | 0.117 and 0.12 | -0.024 and -0.0313 | 0.801 and 0.365 | 0.516 and 0.533 | 0.574 and 0.726
C=CCN(C(=O)C1N(CCCCCCO)C(=O)C2C(C(=O)O)C3C=CC21O3)c1ccc(OC)cc1 (stereo not given) | 1.04 and -0.561 | 0.191 (inactive) and 0.252 (inactive) | 1.51 (inactive) | 0.0564 (inactive) and 0.724 (inactive) | -0.933 (inactive) and -0.173 (inactive) | -0.825 and -0.728 | -0.0791 and -0.0279 | -3.03 and -2.03 | -1.75 and -1.28 | -1.27 and -1.42
